Results filed as inconclusive are left out. Activity calls are given as the source filed them. Calls follow the shape of the full dose curve.
Assays:
[1] = molecular target: Acetylcholinesterase (Homo sapiens) (UniProt P22303); experiment: Acetylcholinesterase (AChE) small molecule antagonists: colormetric cell-based qHTS assay (AID 1347395); also: nearly all actives have a fitted effect of over 30% in size
Outline: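 After overnight attachment at 37 C, SH-SY5Y cells get 30 min compound exposure; detection cocktail (acetylthiocholine, DTNB) then incubates 90 min at 37 C, and absorbance reflects AChE-generated thiocholine.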

[2] = molecular target: Acetylcholinesterase (Homo sapiens) (UniProt P22303); experiment: Acetylcholinesterase (AChE) small molecule antagonists: enzyme-based qHTS assay (AID 1347397); details: Potency: AChE enzyme activity inhibition; outcome: AChE enzyme activity inhibition; also: nearly all actives have a fitted effect of over 55% in size
Outline: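 Colorimetric DTNB readout of acetylthiocholine hydrolysis, 10 min at room temperature, after 30 min room-temperature exposure of 50 mU/mL recombinant human enzyme to compound; DMSO vehicle control.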

[3] = molecular target: Acetylcholinesterase (Homo sapiens) (UniProt P22303); experiment: Acetylcholinesterase (AChE) small molecule antagonists: fluorescence cell-based qHTS assay (AID 1347398); details: Potency: AChE activity; outcome: AChE activity; also: nearly all actives have a fitted effect of over 50% in size
Outline: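 Cellular AChE activity read as thiocholine from acetylthiocholine hydrolysis, detected by Thiolite Green fluorescence at 490/520 nm after 40 min at room temperature. Compounds were pre-incubated 30 min at 37 C on adherent SH-SY5Y cells.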

[4] = molecular target: Acetylcholinesterase (Homo sapiens) (UniProt P22303); experiment: Acetylcholinesterase (AChE) small molecule antagonists: enzyme-based qHTS assay with human liver microsomes (AID 1347399); details: Potency: qHTS inhibition; outcome: qHTS inhibition; also: nearly all actives have a fitted effect of over 60% in size
Outline: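 Recombinant human AChE (50 mU/mL in the enzyme mix) and human liver microsomes (0.25 mg/mL final) were preincubated with compound and NADPH (0.25 mg/mL final) for 30 min at 37 C. Acetylthiocholine/DTNB was then added; thiocholine was read colorimetrically after 10 min at room temperature.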

Measured: Potency

Sequence of Acetylcholinesterase (Homo sapiens) (P22303 whole entry, looked up): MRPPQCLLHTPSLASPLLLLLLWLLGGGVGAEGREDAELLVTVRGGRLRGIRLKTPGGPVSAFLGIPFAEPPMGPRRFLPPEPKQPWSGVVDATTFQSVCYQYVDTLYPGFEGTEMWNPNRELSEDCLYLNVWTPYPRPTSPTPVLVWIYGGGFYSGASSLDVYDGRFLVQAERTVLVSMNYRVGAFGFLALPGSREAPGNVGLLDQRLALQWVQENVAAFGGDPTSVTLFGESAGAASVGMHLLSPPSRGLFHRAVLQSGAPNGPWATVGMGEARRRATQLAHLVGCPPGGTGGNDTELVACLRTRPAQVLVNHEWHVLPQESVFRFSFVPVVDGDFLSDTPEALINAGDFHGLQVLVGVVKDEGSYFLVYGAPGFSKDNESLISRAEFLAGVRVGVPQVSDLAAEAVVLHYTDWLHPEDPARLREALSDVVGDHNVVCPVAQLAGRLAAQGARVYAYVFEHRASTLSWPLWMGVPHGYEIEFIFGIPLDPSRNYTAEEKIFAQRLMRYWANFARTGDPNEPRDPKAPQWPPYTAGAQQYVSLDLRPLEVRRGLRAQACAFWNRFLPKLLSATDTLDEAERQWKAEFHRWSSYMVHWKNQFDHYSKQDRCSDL

Cc1ccc(C(=O)Oc2ccc(C(O)CNC(C)(C)C)cc2OC(=O)c2ccc(C)cc2)cc1 (stereo unspecified)
inactive: all assays above

C[C@]12C=CC(=O)C=C1CC[C@H]1[C@@H]3C[C@@H](O)[C@](O)(C(=O)CO)[C@@]3(C)C[C@H](O)[C@@]12F
inactive: all assays above

CC(C)CCCCCCc1ccc(O)cc1
inactive: all assays above

NC(=O)C(=O)N/N=C/c1ccc([N+](=O)[O-])o1
inactive: all assays above

CCc1ccccc1O
inactive: all assays above

O=CCc1ccccc1
inactive: all assays above

CC(C)CCCCCCOC(=O)c1ccc(C(=O)OCCCCCCC(C)C)c(C(=O)OCCCCCCC(C)C)c1
inactive: all assays above

CCC(C)(O)CCCC(C)C (stereo unspecified)
inactive: all assays above

NC(=O)N(O)[C@@H]1COc2cc(OCc3ccccc3)ccc21
inactive: all assays above

CC(=O)/C=C/C1C(C)=CCCC1(C)C (stereo unspecified)
inactive: all assays above

COC(=O)C1=C(C)NC(C)=C(C(=O)OCC(C)=O)C1c1ccccc1[N+](=O)[O-] (stereo unspecified)
inactive: all assays above

O=C(O)c1cccc(O)c1
inactive: all assays above

CCCCCCCCCCCCCO
inactive: all assays above

CCN(CC)C(=O)c1cccc(C)c1
inactive: all assays above

COc1ccc(Cl)cc1C(=O)NCCc1ccc(S(=O)(=O)NC(=O)NC2CCCCC2)cc1
inactive: all assays above

O=C(OCCCCCCOC(=O)c1ccccc1)c1ccccc1
inactive: all assays above

c1ccc(OCc2ccc(CCCN3CCOCC3)cc2)cc1
inactive: all assays above

CC(=O)OC(C)c1ccccc1 (stereo unspecified)
inactive: all assays above

Cc1cnc(NC(=O)C2=C(O)c3ccccc3S(=O)(=O)N2C)s1
inactive: all assays above

Nc1cc(Cl)c([N+](=O)[O-])cc1O
inactive: all assays above

COc1ccccc1OCC(O)COC(N)=O (stereo unspecified)
inactive: all assays above

Cc1cc(NC(=O)C(=O)O)cc(C)c1Oc1ccc(O)c2c1CCC2
inactive: all assays above

CN1[C@@H]2CC[C@H]1CC(OC(=O)c1c[nH]c3ccccc13)C2 (stereo partly specified)
inactive: all assays above

CCNc1cccc(C)c1
inactive: all assays above

CCCCCCCCCCCCCCCCCC#N
inactive: all assays above

CC(=O)OCC(C)C
inactive: all assays above

C=C(C)C(=O)OCCNC(C)(C)C
inactive: all assays above

Cc1cc(CCCOc2c(C)cc(-c3noc(C(F)(F)F)n3)cc2C)on1
inactive: all assays above

CC(C)OC(C)C
inactive: all assays above

c1ccc(CSCc2ccccc2)cc1
inactive: all assays above

COc1ccc(OC(F)(F)F)cc1CN[C@H]1CCCN[C@H]1c1ccccc1
inactive: all assays above

CC(=O)N[C@@H](CCC(N)=O)C(=O)O
inactive: all assays above

COc1ccc(C(=O)/C(Br)=C\C(=O)O)cc1
inactive: all assays above

c1ccc2n[nH]nc2c1
inactive: all assays above

CC(=O)c1ccccc1O
inactive: all assays above

CC(C)(C)N
inactive: all assays above

ON=C1CCCCC1
inactive: all assays above

O=C(CCN1CCN(CCO)CC1)N1c2ccccc2Sc2ccc(C(F)(F)F)cc21
inactive: all assays above

CCCCCCCCCCCCCCCCCCN(C)C
inactive: all assays above
